The source of these data is PubChem BioAssay AID2716 (Broad Institute, 2010).

Each structure is given as a SMILES string. Among all 320,000 compounds or so, about 3,300 (1%) were called active.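 How the source made its calls: active means every valid replicate shows activation above 250% relative to neutral control wells; inactive means the rest, any valid replicate at or below 250%.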 This excerpt belongs to a sample that is enriched for actives.

This assay can be described thus: yeast Mot1-301 growth rescue at high temperature, primary screen, SUMOylation pathway inhibitor project, S. cerevisiae, ATP luminescence, 38.5C (AID 2716).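 Further: OY570 slx delta 5 strain wells were the positive control but not used for scaling.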 The note with it: S. cerevisiae Mot1-301 growth rescue, at 18.8 µM, hits give high values, percent above DMSO median, 100 means doubled.
Turning to `CC(C)CCNC(=O)Cn1c(=O)oc2cc(S(=O)(=O)N3CC(C)CC(C)C3)ccc21` (configuration not stated), the growth rescue was 608% (active).

Regarding `NC(=O)c1nnsc1-c1ccc(-c2snnc2C(N)=O)cc1`, the growth rescue is 18.5% (inactive). The value for `CCCCN(C1CCS(=O)(=O)C1)S(=O)(=O)c1ccc(C(C)C)cc1` (configuration not stated) was 1.38% (inactive). Turning to `CSc1ncnc2sc(C)c(C)c12`, the growth rescue was -17.7% (inactive).

On to `O=C(COC(=O)c1ccccc1O)NCc1ccco1`, for which the growth rescue is 0.0433% (inactive). The value for `COc1ccc(S(=O)(=O)n2cnc3ccccc32)c(C)c1` was -3.94% (inactive); that for `CCOC(=O)CCCCCC(=O)Nc1ccc2c(c1)CC(=O)N([C@@H](C)CO)C[C@H](C)[C@@H](CN(C)Cc1ccccc1)O2` was -3.38% (inactive); that for `Cc1cc(C)cc(OCC(=O)NC(C)c2ccccc2)c1` (configuration not stated) was 14.1% (inactive). The value for `Cc1ccc(-c2nc(COC(=O)c3c(C)noc3C)cs2)cc1` was 0.699% (inactive); that for `CNS(=O)(=O)c1cnccc1N1CCN(c2cccc(C)c2)CC1` was -3.12% (inactive). For the compound `O=C(COc1ccc(Cl)cc1)NCc1nnc(SCC(=O)NCC2CCCO2)o1` (configuration not stated), the growth rescue was 1.67% (inactive). Consider `NNC(=O)CNC(c1ccccc1)c1cc(Cl)ccc1NC(=O)c1ccccc1` (configuration not stated), for which the growth rescue is -0.491% (inactive).

In the case of `COC(=O)c1cc2n(n1)CCCNC2=O`, the growth rescue is 0.35% (inactive). The value for `O=C(Cn1c(=O)sc2ccccc21)Nc1ccc2c(c1)OCCO2` was 284% (active). Turning to `CCc1cc2c(=O)c(-c3ccc(F)cc3)c(C(F)(F)F)oc2cc1OCC(=O)O`, the growth rescue was 807% (active). The value for `Cc1ccc(OC(=O)c2c(C)nn(-c3ccccc3)c2C)cc1` was -15.1% (inactive); that for `Cc1cccc(NC(=O)CCn2c(=O)oc3ccccc32)c1` was -12.1% (inactive); that for `CN1CCN(C(=O)c2ccc(-c3ccc(Br)cc3)o2)CC1` was 14% (inactive). On to `CCc1cccc(NC(=O)C2CCCN(S(=O)(=O)c3ccc4[nH]c(=O)ccc4c3)C2)c1` (configuration not stated), for which the growth rescue is -9.11% (inactive). In the case of `C=CCC(NCCCO)c1cccc(OC)c1OC` (configuration not stated), the growth rescue was 1100% (active). Regarding `COc1ccc([N+](=O)[O-])cc1N(CC(=O)Nc1ccccc1C(=O)N1CCOCC1)S(C)(=O)=O`, the growth rescue is -10.4% (inactive). The value for `Cc1nnc(SCc2cc(=O)[nH]c(N3CCN(Cc4ccccc4)CC3)n2)s1` was 18.3% (inactive); that for `O=C(OC1CCOC1=O)c1cccc(S(=O)(=O)Nc2ccc(F)cc2)c1` (configuration not stated) was 535% (active); that for `Cc1nc2ccccc2n1C(=O)N1CCOCC1` was -12.1% (inactive). The value for `Cc1ccc(S(=O)(=O)CC(=O)Nc2c(C)n(C)n(-c3ccccc3)c2=O)cc1` was -28% (inactive); that for `CCc1cc2c(=O)c(-c3ccon3)c(N)oc2cc1OC` was -11.8% (inactive). For `COc1ccc(Cc2nnc(SCC(=O)N(c3ccccc3)C(C)C)n(N)c2=O)cc1`, the growth rescue is 2.77% (inactive). As for `COc1cc(OC)c(C(=O)NCc2ccc3c(c2)OCO3)cc1OC`, the growth rescue was 1.21% (inactive). As for `CC(C)c1ccc(S(=O)(=O)NC2CCCC2)cc1`, the growth rescue was 306% (inactive).

As for `CCOC(=O)c1c(C)nn(-c2ncccc2NC(=O)CCC(=O)O)c1C`, the growth rescue was -17.7% (inactive). As for `Cc1ccc(S(=O)(=O)N2[C@@H](c3ccc(Br)cc3)C(C(=O)O)=C[C@H]2CC2CCCC2)cc1`, the growth rescue was 800% (active). Consider `COc1cccc2sc3cc(NCC[C@@H]4CCCN4C)ccc3c(=O)c12`, for which the growth rescue is 4.78% (inactive). For `O=C(COc1ccc([N+](=O)[O-])cc1Cl)Nn1cnnc1`, the growth rescue was 88.2% (inactive). The value for `COCCn1c(CN2CCC(Cc3ccccc3)CC2)nc2c1c(=O)n(C)c(=O)n2C` was -13.7% (inactive); that for `Cc1cccc(C)c1NC(=O)C(Cl)C(=O)c1ccccc1` (configuration not stated) was 474% (active). The value for `CN(c1ccccc1)S(=O)(=O)c1ccc(C(=O)N2CCN(c3ccccc3Cl)CC2)cc1` was 19.5% (inactive). For the compound `CCC(C)(C)NC(=O)C(c1ccc(OC)cc1)N(C(=O)CCC(=O)Nc1cc(C)on1)c1ccc(OC)cc1OC` (configuration not stated), the growth rescue is -19.3% (inactive). For the compound `NC(=O)c1cc(S(=O)(=O)N2CCCC2)ccc1OCc1ccc(F)cc1`, the growth rescue is 359% (active). For `O=C(OC1CCCCC1=O)c1cccc(S(=O)(=O)NCc2ccccc2)c1` (configuration not stated), the growth rescue was 12.9% (inactive).

Turning to `CCOc1cc(/C=N/NC(=O)c2cc(-c3ccccc3)nc3ccccc23)ccc1O`, the growth rescue is 15.1% (inactive). Turning to `O=C(COc1cccc2c1CCNC2=O)NC1CCCCC1`, the growth rescue is -3.62% (inactive). Turning to `COc1ccc(NC(=O)C2=CC(c3ccc(OC)c(OC)c3)=NS(=O)(=O)N2C)cc1`, the growth rescue was 12.2% (inactive).

Regarding `CCC(=O)Nc1ccc(C(=O)CSc2nnc(CNc3ccc(Cl)cc3)o2)cc1OC`, the growth rescue was -12.4% (inactive). `COC(=O)c1cc(NC(=O)CC2C(=O)NCCN2C(=O)c2ccc(F)cc2)cc(C(=O)OC)c1` (configuration not stated): the growth rescue is 8.77% (inactive). Regarding `O=C(Cc1ccc(-c2ccccc2)cc1)NC(c1ccccc1)c1ccccc1`, the growth rescue was -3.02% (inactive). In the case of `Cc1nc(-c2nnc(SCC(=O)Nc3cc(C(F)(F)F)cc(C(F)(F)F)c3)n2C)cs1`, the growth rescue was 16.5% (inactive). Consider `CN(C)/C(CN1CCCCC1)=C1\N=C(c2ccccc2)OC1=O`, for which the growth rescue is 1740% (active). `Cn1c(NC(=O)c2ccccc2)nc2ccccc21`: the growth rescue was 4% (inactive).

Take `Cc1ccc(/C=N/NC(=O)c2sccc2OCc2ccc(F)cc2)cc1`: the growth rescue was 17.9% (inactive). The value for `COc1cccc(OC)c1C(=O)Nc1ccc2c(c1)n(C)c(=O)n2C` was 676% (active). The value for `COc1ccccc1NC(=O)COc1ccc(C(=O)OCC(=O)N(C(C)C)C(C)C)cc1OC` was 38.2% (inactive); that for `CC1C(=O)N2CCCc3cc(S(=O)(=O)NCc4ccc(F)cc4)cc1c32` (configuration not stated) was -4.02% (inactive). As to `CCCCCCCCCCCCN1[C@@H](CC(C)=O)c2cc(F)cc(F)c2S1(=O)=O`, the growth rescue is -17.6% (inactive). The value for `NC(=O)C1(C(N)=O)OC1c1ccc(Cl)cc1Cl` (configuration not stated) was -6.75% (inactive). The value for `COc1ccc(N(C)S(=O)(=O)c2cccc3nsnc23)cc1` was -12.6% (inactive); that for `Cc1ccc(NC(=O)Nc2cccc(C(F)(F)F)c2)nc1` was 471% (active). For the compound `CCOC(=O)c1cnc2ccc(F)cc2c1Nc1ccc2c(c1)OCCO2`, the growth rescue was 37% (inactive). The value for `COc1cccc2cc(C(=O)N(C)C)c(=O)oc12` was 0.334% (inactive); that for `COCCNC(=O)C(c1ccc(O)cc1)N(C(=O)CCC(=O)Nc1nccs1)c1ccc(C)cc1` (configuration not stated) was -11.3% (inactive). The value for `Cc1cc(C)c(OCC(=O)N/N=C/c2ccco2)c(C)c1` was 568% (active); that for `Cc1cc(C(F)(F)F)n2ncc(-c3ccccc3)c2n1` was 4.42% (inactive).

`COCCn1c(Cc2cccn2C)nnc1SCC(=O)Nc1nccs1`: the growth rescue is 2.9% (inactive).
